Measured values published in PubChem BioAssay.
“And” between values parts separate entries of the source, which are not always exact repeats. Identical values can stand only once. Results filed as inconclusive are left out. The source made the active and inactive calls. Unless noted, no cut-off is given here; in the data, nearly all actives have AC50 up to about 26 µM.

Tests used:
[1] = viability loss in pontine glioma line – cell-based, SU-DIPG-XVII, MIPE5.0, CellTiter-Glo, qHTS, dose response (AID 1347060); details: CellTiter-Glo ATP luminescence;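 for AC50: cells exposed to compound for 48 hours before viability readout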
[2] = viability loss in pontine glioma line – cell-based, SU-DIPG-XIII, MIPE4.0, CellTiter-Glo, qHTS, dose response (AID 1347061; cut-off not given, nearly all actives have AC50 up to about 37 µM;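 note: cells exposed to compound for 48 hours before readout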); details: CellTiter-Glo ATP luminescence
[3] = viability loss in pontine glioma line – cell-based, JHH-DIPG-1, MIPE4.0, CellTiter-Glo, qHTS, dose response (AID 1347062; cut-off not given, nearly all actives have AC50 up to about 27 µM); details: JHH-DIPG-1 viability, CellTiter-Glo ATP luminescence
[4] = viability loss in pontine glioma line – cell-based, SU-DIPG-XXV, MIPE5.0, CellTiter-Glo, qHTS, dose response (AID 1347065); details: CellTiter-Glo ATP luminescence;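 note: cells exposed to compound for 48 hours before ATP readout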
[5] = growth inhibition of DIPG cells – cell-based, MIPE4.0 library, CellTiter-Glo luminescence, qHTS (AID 1347066; cut-off not given, nearly all actives have AC50 up to about 30 µM;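 note: cells exposed to compound for 48 hours before readout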); details: SU-DIPG-VI viability, CellTiter-Glo ATP luminescence
[6] = JHH-DIPG-1 glioma cell viability, MIPE5.0 library, CellTiter-Glo luminescence, qHTS (AID 1347067); details: JHH-DIPG-1 glioma viability, CellTiter-Glo ATP luminescence;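 note: cells exposed to compound for 48 hours before readout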
[7] = growth inhibition of DIPG cells – cell-based, MIPE5.0 library, qHTS (AID 1347068; cut-off not given, nearly all actives have IC50 up to about 30 µM;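 for IC50: cells exposed to compound for 48 hours before viability readout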); details: SU-DIPG-XXV viability
[8] = viability loss with induced miR-34 in A549 – imaging, A549 dox-inducible miR-34, nuclei and caspase counts, primary screen (AID 1347080;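 active = compounds whose cell count with miR-34 switched on is under 0.7 times the count with it off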); details: A549 miR-34 inducible, Hoechst nuclei count, 48 h
[9] = MELAS cybrid and Rieske KO viability enhancers – cell-based, MELAS cybrids, Rieske KO mouse fibroblasts, CellTiter-Glo, primary screen (AID 1508586;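 active = mean z-score across replicates of 1.96 or higher in either the MELAS or the Rieske mutant cell line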;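 note: z relative to plate mean and SD of compound and empty wells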); details: low glucose
[10] = viability loss in pontine glioma line – cell-based, SU-DIPG-XIII, MIPE5.0, CellTiter-Glo, qHTS, dose response (AID 1347064; cut-off not given, nearly all actives have AC50 up to about 23 µM;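 for AC50: cells exposed to compound for 48 hours before the viability read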); details: CellTiter-Glo ATP luminescence
[11] = viability loss in pontine glioma line – cell-based, SU-DIPG-IV, MIPE4.0, CellTiter-Glo, qHTS, dose response (AID 1347063; cut-off not given, nearly all actives have AC50 up to about 30 µM;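 note: compound exposure lasted 48 hours before the viability readout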); details: CellTiter-Glo ATP luminescence
[12] = stronger effect = lower value, cell number ratio, induced over uninduced
[13] = measured here: relative caspase fold change +Dox/-Dox
[14] = measured here: total cells with miR-34 induction, stronger effect = lower value
[15] = measured here: total cells without miR-34 induction
[16] = MELAS cybrid survival, CellTiter-Glo 48 h, stronger effect = higher value
[17] = Rieske KO mouse fibroblast survival, CellTiter-Glo 72 h

COc1ccc(-n2c(C)c([N+](=O)[O-])c3ccc(O)cc32)cc1
outcome [1]: inactive | AC50 [2]: 4.69 µM (active) | outcome [3]: inactive | outcome [4]: inactive | outcome [5]: inactive | outcome [6]: inactive | outcome [7]: inactive | fold change [8, 12]: 0.881 (inactive) | fold change [8, 13]: 0.334 | cell count [8, 14]: 6450 | cell count [8, 15]: 7330 | z-score [9, 16]: 0.252 (inactive) | z-score [9, 17]: -3.43

CC1CCC(C(=O)N(c2cc(C#CC(C)(C)C)sc2C(=O)O)C2CCC(O)CC2)CC1 (stereo unspecified)
AC50 [1]: 26.3 µM (active) | outcome [2]: inactive | outcome [3]: inactive | AC50 [6]: 23.5 µM (active) | fold change [8, 12]: 0.937 (inactive) | fold change [8, 13]: 0.832 | cell count [8, 14]: 7690 | cell count [8, 15]: 8210 | z-score [9, 16]: 0.177 (inactive) | z-score [9, 17]: -0.0881

Cc1ccc2c(c1)C(=O)[C@]1(O)CCN(c3ccccc3)C1=N2
AC50 [1]: 14.8 µM (active) | outcome [2]: inactive | outcome [3]: inactive | outcome [5]: inactive | outcome [6]: inactive | outcome [7]: inactive | fold change [8, 12]: 0.934 (inactive) and 0.847 (inactive) | fold change [8, 13]: 0.749 and 0.315 | cell count [8, 14]: 6020 and 6690 | cell count [8, 15]: 6450 and 7900 | z-score [9, 16]: -0.292 (inactive) | z-score [9, 17]: -2.56

CNC(=O)c1ccc2cc(C3(O)CCn4cncc43)ccc2c1 (stereo unspecified)
outcome [1]: inactive | outcome [2]: inactive | outcome [3]: inactive | outcome [10]: inactive | outcome [5]: inactive | outcome [6]: inactive | outcome [7]: inactive | fold change [8, 12]: 0.927 (inactive) | fold change [8, 13]: 0.607 | cell count [8, 14]: 8020 | cell count [8, 15]: 8650 | z-score [9, 16]: 0.566 (inactive) | z-score [9, 17]: -0.147

CN(C)C(=O)c1ccc(S(=O)(=O)c2ccc(NC(=O)[C@@](C)(O)C(F)(F)F)c(Cl)c2)cc1
outcome [1]: inactive | outcome [2]: inactive | outcome [3]: inactive | outcome [6]: inactive

c1cc(-c2sc(-c3ccncc3)c(-c3ccncc3)c2-c2ccncc2)ccn1
outcome [1]: inactive | outcome [2]: inactive | outcome [3]: inactive | outcome [4]: inactive | outcome [5]: inactive | outcome [6]: inactive | outcome [7]: inactive

C[C@](Cc1c[nH]c2ccccc12)(NC(=O)OC1C2CC3CC(C2)CC1C3)C(=O)NC[C@H](NC(=O)CCC(=O)O)c1ccccc1 (stereo partly specified)
outcome [1]: inactive | outcome [2]: inactive | outcome [11]: inactive | outcome [10]: inactive | outcome [4]: inactive | outcome [5]: inactive | outcome [6]: inactive | outcome [7]: inactive

CCn1c(-c2nonc2N)nc2cncc(CNC3CCNCC3)c21
outcome [1]: inactive | outcome [2]: inactive | outcome [3]: inactive | outcome [5]: inactive | outcome [6]: inactive | outcome [7]: inactive

NC1(C(=O)N[C@@H](CCO)c2ccc(Cl)cc2)CCN(c2ncnc3[nH]ccc23)CC1
AC50 [1]: 14.8 µM (active) | AC50 [2]: 14.8 µM (active) | AC50 [11]: 0.662 µM (active) | AC50 [10]: 1.48 µM (active) | AC50 [4]: 2.09 µM (active) | IC50 [7]: 3.72 µM (active)

Cc1ccc(C(C)(O)c2nc3ccccc3s2)c(C)c1 (stereo unspecified)
outcome [1]: inactive | outcome [2]: inactive | outcome [3]: inactive | outcome [10]: inactive | outcome [5]: inactive | outcome [6]: inactive | outcome [7]: inactive
